# According to PubChem BioAssay (NCI):
# About 83,000 compounds went through this panel and 20% of them were active in at least one assay; those are over-represented in the sample as a whole.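 Method: cells in 96-well plates; compound added at one concentration; 48 h incubation; percent growth measured; values under 10 scored active.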 A number with no mark means an inactive call. Active and inactive are the calls of the source.
# System: SF-268 CNS
# Assay: NCI-60 one-dose screen, 48 h (100 = growth as untreated, 0 = no growth, -100 = all killed)
# Conditions: 10 µM unless noted
row,Compound,growth
1,CNCc1cccc2c1OCCOCCOCCN(CCN1CCOCC1)S(=O)(=O)c1ccc(cc1)-c1cnc(N)c(n1)C(=O)N2,68%
2,Cc1cnc(-c2ccc(-c3ccc(NC(=O)Nc4c(F)cc(F)cc4F)cc3F)c3c2C(=O)NC3)[nH]1,39.2%
3,Cc1cc(C)c(NC(=O)c2sc3nc4c(cc3c2N)CCCCCC4)c(C)c1,59.4%
4,O=C1NN(c2ccccc2)C(c2ccc3c(c2)OCO3)N2CCC[C@@H]12 (stereo partly drawn),94%
5,C=C1C(=O)O[C@H]2[C@H]1CC/C(COC(=O)CCCCCCCCC(=O)OC/C1=C/CC[C@@]3(C)O[C@H]3[C@H]3OC(=O)C(=C)[C@@H]3CC1)=C\CC[C@@]1(C)O[C@@H]21,20.7%
6,COc1ccc(C2N(c3cc(OC)c(OC)c(OC)c3)C(=O)C2(F)F)cc1F (stereo not drawn),52.9%
7,C=C1C(=O)O[C@H]2[C@H]1CC/C(COC(=O)CCCCCCC(=O)OC/C1=C/CC[C@@]3(C)O[C@H]3[C@H]3OC(=O)C(=C)[C@@H]3CC1)=C\CC[C@@]1(C)O[C@@H]21,54.2%
8,O=c1nc(-c2ccccc2)c2cc(-c3ccc(N4CCCC4)nc3)ccc2[nH]1,83.2%
9,O=C(Nc1nc(-c2ccccc2)cs1)c1cc(-c2ccc(Br)cc2)nc2ccccc12,53.8%
10,COc1ccc2nc3c(n2c1)C(=O)C(=O)c1ccccc1-3,2.6% (active)
11,C=C1C(=O)O[C@H]2[C@H]1CCC(/C=N/c1ncc(Br)cc1N)=C\CC[C@@]1(C)O[C@@H]21,52.5%
12,COC(=O)c1ccc(NC(=O)CSc2nc(-c3ccc(F)cc3)nc3ccccc23)cc1,75.8%
13,COc1ccc(C2C(c3ccccc3)C(=O)N2c2cc(OC)c(OC)c(OC)c2)cc1I (stereo not drawn),34.9%
14,O=[N+]([O-])c1cccc(CN(Cc2cccc([N+](=O)[O-])c2O)c2ccccc2)c1O,89.4%
15,Nc1c(C(=O)Nc2ccccn2)sc2nc3c(cc12)CCCCCC3,35.6%
16,C[C@]12CC[C@@H]3c4ccc(O)cc4CC[C@H]3[C@@H]1C[C@H](O)C2,78.4%
17,COCCOCCOCc1n(Cc2ccc3ccccc3c2)c2ccccc2[n+]1Cc1ccc2ccccc2c1,17.9%

row,Compound,growth
1,COc1ccc(C(=O)c2cc(F)c(F)c(OC)c2F)cc1OC(=O)CCl,58.7%
2,Nc1cccc(C(=O)Nc2ccc3c(O)c(N=Nc4ccc(N=Nc5ccc(S(=O)(=O)O)cc5)cc4)c(S(=O)(=O)O)cc3c2)c1,101%
3,O=C(Nc1ccccc1)NS(=O)(=O)c1c[nH]c(=S)[nH]c1=O,97.1%
4,CC(C)CSc1nc(Nc2ccccc2)c(C#N)c(-c2ccc(F)cc2)n1,37.7%
5,CC(C)(C#N)c1cc(F)cc(C(=O)Nc2cc(Nc3ncccc3-c3ncnc4nc[nH]c34)ccc2F)c1,60.6%
6,COc1c(O)cc2oc3cc(O[C@@H]4OC(C)[C@@H](O)[C@H](O)C4O)c(CC=C(C)C)c(O)c3c(=O)c2c1CC=C(C)C (stereo partly drawn),92.7%
7,O=C(CCCC(=O)Nc1ccc(-n2nnc3cc(Cl)c(Cl)cc32)cc1)Nc1ccc(-n2nnc3cc(Cl)c(Cl)cc32)cc1,60.8%
8,Cn1cc(-c2ccc3c(c2)ncn3-c2ccc(CC(=O)Nc3cc(C(C)(C)C)on3)cc2)cn1,25.6%
9,CCC1S/C(=N\N=C(/C)c2ccc[nH]2)N(c2ccccc2)C1=O (stereo not drawn),109%
10,CC(=O)ON1CCCC(P(=O)(OCOC(=O)C(C)(C)C)OCOC(=O)C(C)(C)C)C1=O (stereo not drawn),1.95% (active)
11,Cc1cccc(C)c1Nc1nnc(-c2ccc(F)cc2)o1,96.2%
12,COc1ccc(C2=NN(c3ccc(S(N)(=O)=O)cc3)C(c3ccc(Cl)cc3)C2)c(O)c1 (stereo not drawn),83.8%
13,CC(=O)Nc1nc2c(c(N)c1C#N)C(c1cccc(Cl)c1)C1=C(CCCC1=O)N2c1sc2c(c1C#N)CCCC2 (stereo not drawn),66.3%
14,C#Cc1ccccc1NC(=O)c1sc2nc3c(cc2c1N)CCCCCC3,48.5%
15,C=C(C)[C@@H]1CC[C@]2(C(=O)N3CCN(C)CC3)CC[C@]3(C)[C@H](CC[C@@H]4[C@@]5(C)C/C(=C/c6ccco6)C(=O)C(C)(C)[C@@H]5CC[C@]43C)[C@@H]12,68.9%
16,CCCCC(=O)Nc1c(C(=O)Nc2ccccc2)sc2nc3c(cc12)C(OC(=O)CCCC)CCC3 (stereo not drawn),85.7%
